# Shown are actives, neighbours in structure and some others; about 9.4% of the full set was active somewhere.
# ELG1 genotoxic: induces genotoxicity in HEK293T cells with luciferase-tagged ELG1; HEK293T ELG1-luciferase reporter, luminescence, 16 h; Potency, µM (doses to about 46 µM), for inactives: at the highest dose activity change, positive = activation, actives largely listed as activators; actives 1.3% (n = 330,000); note: % of control where 0% means no effect; nearly all actives have a fitted effect of over 60% in size
#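 HEK293T cells expressing luciferase-tagged ELG1 were exposed to compound or DMSO vehicle for 16 hr at 37 °C and 5% CO2. Luciferase activity was then measured with ONE-Glo after 30 min at room temperature.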
# FLuc modulator: counter-screen for miR-21 project: firefly luciferase inhibitors or activators; P08659; purified FLuc, Km substrates, luminescence inhibition; Potency, µM (top dose mostly 57.5 µM), inactives show at the top dose activity change, negative = inhibition, hits mostly inhibitors; actives 6.9% (n = 360,000);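 note: plate controls were vehicle for no effect and reference inhibitor for full effect; nearly all actives have a fitted effect of over 55% in size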
# Target sequence (P08659 whole entry, looked up): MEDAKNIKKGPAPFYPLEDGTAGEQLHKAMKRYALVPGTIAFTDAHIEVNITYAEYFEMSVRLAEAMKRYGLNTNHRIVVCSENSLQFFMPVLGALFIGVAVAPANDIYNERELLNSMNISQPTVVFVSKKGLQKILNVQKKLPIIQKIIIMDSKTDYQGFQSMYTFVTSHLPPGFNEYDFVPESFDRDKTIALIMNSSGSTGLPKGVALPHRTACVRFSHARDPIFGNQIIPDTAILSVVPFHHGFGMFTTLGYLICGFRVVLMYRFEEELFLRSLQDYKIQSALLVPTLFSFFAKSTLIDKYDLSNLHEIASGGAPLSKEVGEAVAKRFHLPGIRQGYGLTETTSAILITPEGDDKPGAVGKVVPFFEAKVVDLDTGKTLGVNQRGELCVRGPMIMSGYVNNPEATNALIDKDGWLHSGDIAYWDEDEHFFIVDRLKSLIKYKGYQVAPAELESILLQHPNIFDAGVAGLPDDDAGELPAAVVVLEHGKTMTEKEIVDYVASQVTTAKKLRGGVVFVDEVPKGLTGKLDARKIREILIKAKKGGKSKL
#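 Purified P. pyralis luciferase (10nM final) with 10uM D-luciferin and 10uM ATP (Km levels) in 50mM Tris acetate pH 7.5, 10mM Mg acetate, 0.01% Tween-20, 0.05% BSA; qHTS 6-point titration, ~60 µM downward; luminescence read.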
# Rab9 prom act: Rab9 promoter activation. Huh7 Rab9 promoter-luciferase reporter, luminescence, 24 h. Potency, µM (titrated, usually from 9.22 µM), for inactives: top-dose activation, negative = inhibition, most hits filed as activators. actives 2.8% (n = 320,000). AID 485297; note: % of control where 0% means no effect; nearly all actives have a fitted effect of over 60% in size
#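 Cell-based reporter: Huh7 stable for Rab9 promoter-driven luciferase, plated in reduced-serum medium with 10% FBS at 1500 cells/well, compound-treated 24 h at 37 °C, luminescence read after 10 min reagent.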
# ELG1 repair inh: inhibitors of ELG1-dependent DNA repair in HEK293T cells; Potency, µM (doses to about 46.1 µM), for the others: top-dose activity change, negative = inhibition, usual class: inhibitors; HEK293T ELG1-luciferase reporter, luminescence, 16 h; DNA damage induced by 5-fluorouridine; AID 504467; actives 2.3% (n = 330,000); note: % is set by controls: 0 for no effect and ±100 for the full control effect; nearly all actives have a fitted effect of over 55% in size
#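 Step one: seed 2,000 cells per well. Step two: pin-transfer compound or DMSO alongside 5-fluorouridine. Step three: incubate 16 hr, 37 °C, 5% CO2. Step four: add ONE-Glo, wait 30 min, read luminescence.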
# NPC1 prom act: NPC1 promoter activation | AID 485313 | actives 2.4% (n = 320,000) | Potency, µM (highest dose often 9.22 µM), for the others: at the top dose activation, hits mostly activators | Huh7 NPC1 promoter luciferase reporter, 24 h; note: % of control where 0% means no effect; nearly all actives have a fitted effect of over 60% in size
#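 Compounds in DMSO were transferred onto Huh7 NPC1-luciferase reporter cells pre-incubated 2 h; after 24 h at 37 °C, Amplite reagent was dispensed and luminescence recorded 10 min later.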
# SMN2 splice enh: SMN2 splice variant enhancement. HEK293 SMN2-luciferase splicing reporter, luminescence, 30-36 h. Potency, µM (series often up to 46.1 µM), for inactives: at the highest dose activity change, positive = activation, usual class: activators. actives 2.8% (n = 210,000); note: % of control where 0% means no effect; nearly all actives have a fitted effect of over 55% in size
#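 qHTS luciferase splicing reporter: luminescence rises when SMN2 exon 7 is included in transfected HEK293 cells. Compound exposure lasted 30-36 h at 37C, with 4.5 mM final sodium butyrate as control, followed by a ONE-Glo read.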
# Active calls of the source: *; ? = inconclusive; / = no result given; [ ] = remark or other dose. Calls come from the whole dose curve; as a rule, active = well fitted curve in the direction sought with a large enough effect; inconclusive = small, poorly fitted or top-dose-only effect, or another doubt; inactive = no such curve, though single readings can be large; an effect the other way counts as inactive or inconclusive. Potency is the fitted concentration of half-maximal effect.
SMILES,ELG1 genotoxic,FLuc modulator,Rab9 prom act,ELG1 repair inh,NPC1 prom act,SMN2 splice enh
COc1ccc(NC(=O)c2ccco2)cc1NC(=O)c1cccc(C)c1OC,/,?,/,/,/,-31%
CCCCOc1ccc(CSc2nncn2N)cc1,?,?,?,?,?,26%
c1ccc2c(c1)Nc1cc3ccccc3cc1S2,10%,-27%,3.5µM*,?,3.2µM*,/
CN(C)S(=O)(=O)N1CCC(Oc2cccc(C(=O)NC3CCCCC3)c2)CC1,-4%,-15%,-35%,-17%,-28%,/
CCOC(=O)C1=C(CN2CCN(c3ccccc3F)CC2)NC(=O)NC1c1ccc(OC)cc1 (stereo not given),/,-11%,/,/,/,/
Cc1cccc(NC(=O)Cc2noc3ccccc23)c1,?,17µM*,?,?,?,13µM*
O=C(COC(=O)CNC(=O)c1sc2ccccc2c1Cl)NC1CCS(=O)(=O)C1 (stereo not given),-2%,17µM*,2%,10%,-1%,/
CC(C)c1ccc(C2=CC(c3ccc(C(C)C)cc3)n3nnnc3N2)cc1 (stereo not given),/,2.7µM*,/,/,/,/
O=C(CN1CCCc2ccccc21)N/N=C/c1ccc(O)cc1O,21µM*,15µM*,-18%,?,-13%,-3%
OCC1=CC[N+]2(Cc3ccccc3)CCC(O)[C@@H]12 (stereo not given in full),/,/,/,/,/,4%
COc1ccc(-c2nc(C)c(CCNS(=O)(=O)c3cc(C)c(C)cc3C)s2)cc1,/,-12%,/,/,/,/
COc1ccc(CC(=O)Nc2cccc(C(=O)O)c2C)cc1,13%,?,17%,?,26%,16µM*
Cc1ccc2oc3c(c(=O)c2c1)C(c1ccc(O)cc1)N(c1nc(C)c(C)s1)C3=O (stereo not given),/,-2%,/,/,/,4%
COc1ccc(Cc2nc3ccc(C(=O)NCCCSC)cc3o2)cc1OC,17%,17µM*,?,?,?,/
CCOCCc1nn2c(=O)cc(COC(=O)c3ccc4c(c3)OCO4)nc2s1,/,2%,/,/,/,/
COc1c(C)cccc1C(=O)Nc1ccc(N2CCN(S(C)(=O)=O)CC2)cc1,?,15µM*,3.2µM*,?,4µM*,?
O=C(COc1ccccc1C(=O)Nc1ccccc1)c1ccc(Br)cc1,-7%,1%,-6%,?,-5%,-8%
Cc1ccc(NC(=O)CSc2nc3nccnc3c(=O)n2CCc2c[nH]c3ccccc23)cc1,/,-7%,/,/,/,/
COc1ccc(-c2cc(C(=O)NC(C)C)no2)cc1,6.5µM*,5.4µM*,1.1µM*,?,2.5µM*,13µM*
O=C1CCC(C(=O)Nc2cccc3ccccc23)N1 (stereo not given),3%,3%,-2%,-5%,-2%,7.9µM*
O=C(c1ccc(Cl)cc1)n1nc(-c2ccccc2)nc1NCc1ccco1,/,/,/,/,/,13%
Cc1csc(CNc2ncnc3ccc(-c4ccc5c(ccn5C)c4)cc23)c1,/,?,-2%,/,-1%,/
Cc1ccc(OCC(=O)N/N=C/C=C/c2ccco2)cc1,-1%,19µM*,-5%,3%,-2%,-1%
O=C(NCc1ccco1)c1cc(-c2ccncc2)nc2ccccc12,-3%,-9%,9%,?,-3%,-5%
CC1(C)CN=C(N(Cc2ccccc2)C(=O)Nc2ccccc2)S1,?,15µM*,?,?,?,-14%
SMILES,ELG1 genotoxic,FLuc modulator,Rab9 prom act,ELG1 repair inh,NPC1 prom act,SMN2 splice enh
C/C(=N\NC(=O)c1ccncc1)c1ccc2ccccc2c1O,/,/,/,/,/,-38%[9.22 µM]
CCc1ccc(OCC(=O)O/N=C(\N)c2ccccn2)cc1,7.3µM*,9.5µM*,3.2µM*,?,3.2µM*,/
Cc1ccc(-c2c[n+](Cc3ccc(Cl)c(Cl)c3)c3n2CCC3)cc1,-12%,0%,-7%,21µM*,-9%,-30%
O=C(c1cc2cc(Br)ccc2o1)N1CCCCC1,?,11µM*,4µM*,?,2.5µM*,11µM*
COc1ccc(-c2cc(-c3ccc(OC)cc3)[nH]n2)cc1,?,8.5µM*,?,?,2.8µM*,10%
CCOC(=O)C(C)Sc1ncc(-c2ccccc2)cn1 (stereo not given),8%,21µM*,23%,?,5%,3%
O=C(NCC(c1ccccc1)c1ccccc1)c1nn(-c2ccccc2F)nc1CO,/,-3%,/,/,/,-65%
COc1ccc2cc3cc(C(=O)N4CCN(C5CCCCC5)CC4)oc3nc2c1,2%,-11%,-6%,7%,0%,/
Cc1ncn(-c2ccccc2O)c1C,/,/,/,/,/,-7%[9.22 µM]
COc1ccccc1C(=O)NNC(=O)c1ccccc1F,?,15µM*,29%,?,?,25µM*
COc1cccc(CN2C(=O)c3ccccc3Sc3ccc(C(=O)OCc4ccco4)cc32)c1,/,0%,/,/,/,/
CCN1CC2=C(OC(N)=C(C#N)C2c2cccs2)/C(=C/c2cccs2)C1 (stereo not given),-30%,-1%,-4%,16µM*,0%,2%
O=C1c2ccccc2NC(c2ccc3c(c2)OCCO3)N1c1ccc2c(c1)OCCO2 (stereo not given),2.1µM*,11µM*,1.6µM*,?,1µM*,3.5µM*
OC[C@@H]1O[C@H](n2cnc3c(/C=C(\O)c4ccccc4)ncnc32)[C@H](O)[C@@H]1O,/,/,/,/,/,-1%[9.22 µM]
O=C(C1CCN(Cc2nc(-c3ccc(Cl)cc3)no2)CC1)N1CCOCC1,-7%,4%,2%,0%,2%,/
Cc1ccc(C)c(S(=O)(=O)n2nc(C)c(S(=O)(=O)N3CCCCCC3)c2C)c1,/,-16%,/,/,/,/
Cc1ccc(OCCSc2nc3ccc(NC(=O)c4ccc5c(c4)OCO5)cc3s2)cc1,/,-1%,/,/,/,/
CC(C)Cn1c(N)c(C(=O)COC(=O)c2ccc(Cl)cc2)c(=O)n(C)c1=O,-5%,-4%,-10%,18µM*,-4%,-12%
O=C(CSc1nnc2ccccn12)Nc1ncc(Cl)cc1Cl,18µM*,?,?,?,20%,?
CC(C)(C)c1nnc(NC(=O)c2ccc(Cl)nc2)s1,16%,?,4.5µM*,?,23%,/
CCOc1ccc(C(=O)N/N=C/c2ccccc2[N+](=O)[O-])cc1,?,1.7µM*,1.4µM*,?,2.2µM*,13µM*
CS(=O)(=O)N1CCC2(CCCN(Cc3cc(C(F)(F)F)cc(C(F)(F)F)c3)C2)CC1,/,/,/,/,/,-12%
CCOC(=O)c1ccc(CNC(=O)CSc2nc(NC(=O)c3ccccc3)c3c(C)c(C)oc3n2)cc1,-8%,0%,-1%,15µM*,-2%,4%
CCN(CC)S(=O)(=O)c1ccc2c(c1)c(=O)c(C(=O)N1CCN(c3ccc(F)cc3)CC1)cn2C,/,-8%,/,/,/,8%
Cc1ccc(NCC(=O)c2ccccc2)cc1Cl,16%,?,-3%,?,-3%,18µM*

# Bioassay records deposited in PubChem BioAssay by National Center for Advancing Translational Sciences (NCATS).
